# Only some compounds are listed: those with a hit (about 2.3% of all), similar ones and a draw of the others.
# TRPV1 PAM: potentiators of human vanilloid receptor 1 (TRPV1). potentiation, % at 8.33 µM. AID 540277. TRPV1-expressing cells, Fluo-8 calcium influx, capsaicin EC20 potentiation. Q8NER1. 320,000 tested, 0.02% active; in the data active = potentiation above about 80%; inconclusive = between about 30% and that limit; also: 0% is about no effect
#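 Fluo-8 calcium influx in TRPV1-expressing cells, kinetic read (ex 480/em 520 nm). Compound added and read 3 min for agonist activity, followed by capsaicin at EC20 final and 2 min further read for enhancement.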
# ELG1 repair inh: inhibitors of ELG1-dependent DNA repair in HEK293T cells. HEK293T ELG1-luciferase reporter, luminescence, 16 h; DNA damage induced by 5-fluorouridine. Potency, µM (highest dose often 46.1 µM), for inactives: top-dose activity change, negative = inhibition, actives largely listed as inhibitors. 330,000 tested, 2.3% active. AID 504467; also: potency is read from the fitted curve at half-maximal effect; % is scaled to controls: 0 for no effect and ±100 for the full control effect; nearly all actives have a fitted effect of over 55% in size
#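 In this reporter screen, reduction of luminescence relative to DMSO vehicle indicated activity. Compounds and 5-fluorouridine were added together to 2,000 cells per well, incubated for 16 hr at 37 °C, then developed with ONE-Glo.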
# TRPV1 agonist: human TRPV1 agonism; TRPV1-expressing cells, Fluo-8 calcium influx, agonist mode; activation, % at 8.33 µM; 320,000 tested, 0.19% active; in the data active = activation above about 80%; inconclusive = between about 30% and that limit; also: 0% is about no effect
#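 Fluo-8 calcium influx in TRPV1-expressing cells, kinetic read (ex 480/em 520 nm). Compound added and read 3 min for agonist activity, followed by capsaicin at EC20 final and 2 min further read for enhancement.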
# FUS suppressor: FUS proteinopathy suppression in yeast. AID 1347120. Potency, µM (highest dose often 76.6 µM), actives largely listed as activators. 390,000 tested, 0.24% active. S. cerevisiae FUS-expressing, growth rescue, OD600, 24 h;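 also: potency is read from the fitted curve at half-maximal effect; plate controls were DMSO vehicle for no effect and reference control for full effect; nearly all actives have a fitted effect of over 55% in size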
#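 Steps: raffinose overnight preculture; dilution to OD 0.005 in 2% galactose minimal medium; compound addition (concentration series); 24hr at 30C, 99% humidity; absorbance read at 600 nm.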
# Giardia kill: Giardia lamblia killing | activity change, % at 7.66 µM, hits read low | 340,000 tested, 0.15% active | Giardia lamblia trophozoite viability; in the data active = activity change below about -80%; inconclusive = between about -30% and that limit;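 also: parasites exposed to compound for two days anaerobically before the ATP read; % is scaled to controls: 0 for no effect and ±100 for the full control effect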
#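 Giardia trophozoites, 100 cells per well, were exposed to compounds for 48 hrs at 37 deg C under anaerobic conditions; viability was then read as ATP content by bioluminescence after 15-30 min at room temperature.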
# Numbers without * were called inactive; i = inactive; ? = inconclusive; . = no result given; ! = a repeat was not active. Unless noted, calls follow the shape of the dose curve; as a rule, active = well fitted curve in the direction sought with a large enough effect; inconclusive = small, poorly fitted or top-dose-only effect, or another doubt; inactive = no such curve, though single readings can be large; an effect the other way counts as inactive or inconclusive.
SMILES,TRPV1 PAM,ELG1 repair inh,TRPV1 agonist,FUS suppressor,Giardia kill
CSc1ncc(Cl)c(C(=O)Nc2cc(C(F)(F)F)ccc2Cl)n1,.,.,.,i,.
COc1cc(Cl)c(C)cc1NC(=O)c1ccc(CN2C(=O)CCn3nc(C)cc32)cc1,.,.,.,i,.
COc1cccc(CC(=O)n2nc(N)c3cc4ccc(OC)cc4nc32)c1,?,9.2µM*,0,i,-11
O=C(Nc1ccc(-c2cn3ccsc3n2)cc1)c1ccc(F)c(S(=O)(=O)N2CCOCC2)c1,?,16µM*,-4,i,-1
COc1ccc(NC(=O)c2ccc3ccccc3n2)cc1S(=O)(=O)N1CCCCC1,7,?,5,i,-2
c1ccc(CCCNc2ncnc3nc[nH]c23)cc1,6,-15%,-3,i,0
COCCCNC(=S)N1CCCN(c2nc3cc(C)ccc3cc2C#N)CC1,-10,21µM*,23,?,-23
O=C(N/N=C/c1ccc2c(c1)OCO2)c1cccc(NC(=O)c2ccccc2Cl)c1,-3,?,0,i,25
CN(Cc1ccccc1)C(=O)[C@@H]1CCCN1C(=O)[C@@H]1CCCN1C(=O)c1cccc(Cl)c1,.,.,.,i,.
CCOC(=O)c1sc(N)c(C(=O)OCC)c1COC(=O)C1CC(=O)N(Cc2ccco2)C1 (configuration not stated),-2,?,5,i,9
CCCn1c(N)c(C(=O)COC(=O)COc2ccc(Cl)c(C)c2)c(=O)n(C)c1=O,12,13%,3,i,-4
COC(=O)[C@]1(Cc2ccccc2)N[C@H](c2ccc(-c3cccc(Cl)c3)cc2)[C@@H]2C(=O)N(C)C(=O)[C@@H]21,-34,-2%,1,14µM*,1
COc1ccc(-c2cccc(NS(=O)(=O)c3ccc(NC(C)=O)cc3)c2)nn1,.,.,.,i,.
O=C(CNC(=O)c1cccc(F)c1)N/N=C/c1cc(Br)ccc1OCc1ccccc1,18,?,-5,i,-21
CCn1c(-c2cc(-c3cc(OC)ccc3OC)nc3ccccc23)n[nH]c1=S,1,6.5µM*,7,i,5
CCOC(=O)c1c(NC(=O)C2=C(C)NC(=S)NC2c2ccc(F)cc2)sc(C)c1C (configuration not stated),-7,7.3µM*,11,i,-1
CCOC(=O)N1CCN(C(=O)COc2cccc3c2CCN(Cc2cccc(C)c2)C3=O)CC1,2,21µM*,-2,i,0
Cc1ccc(C)c(-c2cc(C(=O)Nc3sc(C)c(C)c3C(N)=O)c3ccccc3n2)c1,-3,18µM*,21,i,4
Oc1c(Cl)cc(Cl)c2cccnc12,?,2.3µM*,2,i,9
CCC(C)NC(=O)c1c(N)n(/N=C/c2ccccn2)c2nc3ccccc3nc12 (configuration not stated),-4,?,?,i,17
COc1cc(C(=O)N/N=C/c2sc(N3CCOCC3)nc2-c2ccccc2)cc(OC)c1OC,-4,12µM*,2,i,-1
Cc1c(C(=O)Nc2cccc(-c3nc4ccccc4s3)c2)oc2ccc(F)cc12,.,.,.,i,.
CCOCCCNC(=O)c1cc(=O)n(Cc2cccc(C)c2)c2ccccc12,-16,16µM*,19,i,-9
COc1cccc(CNC(=O)CCc2c(C)nn(-c3ccc(N4CCOCC4)nn3)c2C)c1,.,.,.,i,.
O=C(CCNC(=O)c1ccc([N+](=O)[O-])cc1)Nc1ccc(Cl)c(S(=O)(=O)N2CCOCC2)c1,0,18µM*,-2,i,-22
SMILES,TRPV1 PAM,ELG1 repair inh,TRPV1 agonist,FUS suppressor,Giardia kill
O=C(Nc1ccccn1)C1CCN(c2ncnc3c2nc2n3CCCCC2)CC1,1,2.6µM*,0,i,-22
COc1ccc(-n2nc(C(=O)NCC(=O)NC(C)C)c3ccccc3c2=O)cc1,14,-1%,-10,i,-2
COc1ccc(-c2noc(-c3ccccc3C(=O)NCc3ccco3)n2)cc1OC,3,8.2µM*,0,.,-12
CCOC(=O)N1CCC(N2CCCC(C(=O)c3cc(C)c(OC)c(C)c3)C2)CC1 (configuration not stated),5,?,0,i,-9
Cc1ccc(C)c(NC(=O)CN2C(=O)c3cccnc3Oc3ccc(C)cc32)c1,.,.,.,i,.
CC(=O)c1ccc(N/N=C(/C(N)=O)C2=NC(C)(C)Cc3ccccc32)cc1,-4,21µM*,25,i,2
COc1ccc(C2Nc3ccccc3C(=O)N2Cc2ccco2)cc1OC (configuration not stated),.,.,.,.,-7
COc1ccc(C(=O)c2ccc(N3CCN(C(=O)c4ccc(F)cc4)CC3)c(F)c2)cc1Br,-5,21µM*,-2,i,3
Cc1nnc(N2C(=O)C(O)=C(C(=O)c3ccco3)C2c2ccc(C(C)C)cc2)s1 (configuration not stated),-5,?,17,7.1µM*,17
CCN(CC)S(=O)(=O)c1ccc(C)c(NC(=O)Cn2cnc3cc([N+](=O)[O-])ccc3c2=O)c1,4,16µM*,-1,?,12
CCc1ccc2oc(-c3cccc(NC(=O)c4ccc(N5CCC(C)CC5)c([N+](=O)[O-])c4)c3)nc2c1,.,.,.,i,.
Cc1cccc(C(=O)Nc2nnc(S(=O)(=O)N(C)c3ccccc3C)s2)c1,.,.,.,i,.
O=C(NCCc1csc(-c2cccnc2)n1)c1ccc(Br)o1,25,12µM*,-3,i,5
O=C(CSC1=Nc2ccccc2N=C(c2ccc(F)cc2)C1)NCc1ccccc1,.,.,.,i,.
COc1cccc(Cn2c(C3CC3)nc3ccc(NC(=O)c4ccco4)cc3c2=O)c1,20,23µM*,1,.,.
O=C(NCc1nnnn1-c1ccc(F)cc1)c1ccc([N+](=O)[O-])o1,-1,?,0,i,-95*
CCOC(=O)Cc1csc(NC(=O)C(NC(=O)C2CCC(C)CC2)C(C)C)n1 (configuration not stated),6,8.2µM*,4,i,-23
O=C(NCCCN1CCN(Cc2ccccc2)CC1)C1CCN(c2nnc(-n3cccc3)s2)CC1,4,7.1µM*,3,i,7
COC(=O)c1ccc(Cn2cc(C(F)(F)F)cc([N+](=O)[O-])c2=O)cc1,-3,-5%,1,i,-95*
CCOC(=O)c1ccc(NC(=O)N2CCN(c3ccccn3)CC2)cc1,-12,?,-1,i,11
CC(=O)Nc1ccc2nc(C3CC3)n(Cc3ccc(Cl)cc3)c(=O)c2c1,3,?,-1,i,13
CN(C)S(=O)(=O)c1cccc(NC(=O)/C=C/c2ccc(S(=O)(=O)N3CCOCC3)cc2)c1,-21,23µM*,-4,.,12

# Screening data as filed in PubChem BioAssay.
